Here are results for 87 molecules from PubChem BioAssay AID372 (MTDP, 2006).

The structures appear in SMILES notation. In all, about 100,000 compounds went through this assay and about 770 (0.77%) were called active. No stated cut-off is given here; in the data, active means inhibition above about 50%; inactive means the rest. The sample as a whole holds a higher share of actives than the screen did.

The target of the experiment is Gag-Pol polyprotein (Human immunodeficiency virus type 1 group M subtype B (isolate HXB2)) (UniProt P04585). In words: RNase H inhibition, HIV 1 Gag Pol polyprotein, FRET biochemical assay, screening (AID 372). The conditions noted are these: HIV-1 RT RNase H, FRET RNA/DNA substrate fluorescence; at 10 µM; hits give high values.
One may read the inhibition as the drop in the measured response relative to a control, in per cent. As for `Cc1cc2nn(-c3ccc(Cl)cc3)nc2cc1NC(=O)c1cc(Cl)ccc1Cl`, the inhibition is 52% (active).

Regarding `COc1ccc(CCN=C(Nc2ccccc2)SC2CC(=O)N(c3ccccc3)C2=O)cc1` (configuration not stated), the inhibition is 6% (inactive).

Consider `O=C(c1c(F)cccc1F)N1CCN(c2cc(N3CCCC3)c(F)cc2[N+](=O)[O-])CC1`, for which the inhibition is 11% (inactive).

Consider `Cc1cccnc1NS(=O)(=O)c1cc(Cl)ccc1Cl`, for which the inhibition was 10% (inactive).

In the case of `COC(=O)C1=C(C)N(Cc2ccccc2)C(=O)/C1=C\c1c(Cl)cccc1Cl`, the inhibition is 47% (inactive).

On to `O=C(Nc1ccc2oc(-c3ccc(I)cc3)nc2c1)c1ccc2c(c1)OCCO2`, for which the inhibition was 15% (inactive).

In the case of `Cc1ccc(-n2nc3ccc(NC(=O)/C=C\c4cccc([N+](=O)[O-])c4)cc3n2)cc1`, the inhibition was 59% (active).

For `Cc1ccc2oc(-c3ccc(Cl)c(NC(=S)NC(=O)c4ccc(Cl)cc4)c3)nc2c1`, the inhibition was 48% (inactive).

In the case of `Cc1ccc2oc(-c3ccc(NC(=O)/C=C\c4ccccc4)cc3)nc2c1`, the inhibition was 52% (active).

As for `CCCC(=O)Nc1sc(C(=O)N(CC)CC)c(C)c1C(=O)OC`, the inhibition was 24% (inactive).

Take `Cc1ccc2nc(-c3cccc(NC(=O)c4ccc([N+](=O)[O-])cc4)c3)oc2c1`: the inhibition is 54% (active).

`CCc1ccc(-c2nc3cc(NC(=O)COc4ccc([N+](=O)[O-])cc4)ccc3o2)cc1`: the inhibition was 43% (inactive).

For `CSc1ccc(/C=C2\C(=O)NC(=O)N(c3ccc(Br)c(C)c3)C2=O)cc1`, the inhibition was 0% (inactive).

For `CCOC(=O)c1sc(NC(=O)c2ccc(Br)o2)c(C(N)=O)c1C`, the inhibition is 0% (inactive).

In the case of `CCOc1ccc(N(CC(=O)NC(C)CC)S(=O)(=O)c2ccc(Br)cc2)cc1` (configuration not stated), the inhibition is 5% (inactive).

For `COc1ccc(OC)c(/C=C2\C(=O)NC(=S)N(c3ccc(Br)cc3)C2=O)c1`, the inhibition is 12% (inactive).

With `CCOC(=O)c1c(C)oc2ccc(OC(=O)c3ccc(C)cc3)cc12`, the inhibition is 0% (inactive).

Regarding `COc1cc2ccccc2cc1C(=O)Nc1ccc(Br)cc1F`, the inhibition is 18% (inactive).

Turning to `CCOc1ccc(N2C(=O)/C(=C/c3ccc(-c4ccccc4C(=O)O)o3)C(=O)NC2=S)cc1`, the inhibition was 15% (inactive).

`Cc1cc(Cl)ccc1OC(C)C(=O)N1CCN(c2cccc(Cl)c2)CC1` (configuration not stated): the inhibition was 10% (inactive).

As to `CSC1=C(C#N)C(c2ccc(Cl)cc2)C(C(C)=O)=C(C)N1` (configuration not stated), the inhibition is 2% (inactive).

Take `O=C1/C(=C/c2ccc(O)c(O)c2)SC(=S)N1c1cccc(F)c1`: the inhibition is 84% (active).

For `Cc1ccc(NC(=O)c2cccc([N+](=O)[O-])c2)cc1C`, the inhibition is 1% (inactive).

Regarding `CC(C)(C)c1ccc(C(=O)Nc2ccc(NC(=O)c3sc4ccccc4c3Cl)cc2)cc1`, the inhibition is 24% (inactive).

For `O=C(/C=C/c1ccc(-c2ccccc2[N+](=O)[O-])o1)Nc1ccc(-c2nc3ncccc3o2)cc1`, the inhibition was 16% (inactive).

`COc1ccc(-c2ccccc2)cc1NCc1ccc(C)s1`: the inhibition is 17% (inactive).

Regarding `CC(C)=C1C2CCC1C(C(=O)NCc1ccccc1)C2C(=O)O` (configuration not stated), the inhibition was 0% (inactive).

Consider `COc1ccc(C2CC(=O)N(CCCN(C)C)C2)cc1` (configuration not stated), for which the inhibition is 2% (inactive).

For the molecule `CCN1C(=O)NC(c2ccc(Br)cc2)C(C(=O)OCCOC)=C1C` (configuration not stated), the inhibition is 0% (inactive).

`CCOC(=O)c1sc(N/N=C/c2ccccc2O)nc1C`: the inhibition was 58% (active).

For `Cc1sc2nc(-c3ccccc3)[nH]c(=O)c2c1C`, the inhibition was 10% (inactive).

As to `COc1ccc(C(=O)NC(=S)Nc2ccc(Br)cc2)cc1[N+](=O)[O-]`, the inhibition is 0% (inactive).

In the case of `CCCCSc1nnc(-c2ccc(Cl)cc2Cl)o1`, the inhibition was 3% (inactive).

`Brc1ccc(-c2nc(-c3ccccc3)c(-c3ccc(Br)cc3)[nH]2)cc1`: the inhibition is 17% (inactive).

`O=C(NC(=S)Nc1cccc(-c2nc3cc(Cl)cc(Cl)c3o2)c1)c1cccc(F)c1`: the inhibition was 58% (active).

As to `O=C1NC(=O)N(c2cccc(F)c2)C(=O)/C1=C/c1cccn1-c1ccc(Br)cc1`, the inhibition is 54% (active).

On to `CC(C)c1ccc(/C=C/C(=O)Nn2cnnc2)cc1`, for which the inhibition was 0% (inactive).

For the molecule `COc1ccccc1C(=S)N1CCOCC1`, the inhibition was 70% (active).

In the case of `CN(C)c1ccc(C(c2c[nH]c3ccccc23)c2c[nH]c3ccccc23)cc1`, the inhibition was 23% (inactive).

Consider `COc1ccc(C2=C(c3ccc(OC)cc3)C3(c4ccccc4)C(=O)C2(c2ccccc2)C2C(=O)N(c4ccc(Br)cc4)C(=O)C23)cc1` (configuration not stated), for which the inhibition was 42% (inactive).

On to `CCN(CC)CCN1C(=O)C(=O)/C(=C(\O)c2ccc([N+](=O)[O-])cc2)C1c1ccc(OC)cc1` (configuration not stated), for which the inhibition is 2% (inactive).

In the case of `O=C1NC(=O)C(=Cc2cccn2-c2ccccc2)C(=O)N1`, the inhibition is 29% (inactive).

Consider `O=C1c2ccccc2CCC1C1(O)C(=O)Nc2ccc(Br)cc21` (configuration not stated), for which the inhibition was 2% (inactive).

As to `CCCN1CCC(NCCc2ccc(F)cc2)CC1`, the inhibition is 1% (inactive).

For the molecule `Cc1ccc(C)n1-c1cccc2cccnc12`, the inhibition was 67% (active).

For the molecule `COc1cc([N+](=O)[O-])ccc1NC(=O)c1ccccc1`, the inhibition is 16% (inactive).

For `O=C(CCN1C(=O)c2ccccc2C1=O)N1CCN(C/C=C/c2ccccc2)CC1`, the inhibition was 5% (inactive).

In the case of `O=C1NC(=O)N(Cc2ccco2)C(=O)/C1=C\c1ccc(-c2ccc(Cl)cc2Cl)o1`, the inhibition is 58% (active).

Regarding `Cc1cc(-c2ccc(C=C3C(=O)N(C)C(=O)N(C)C3=O)o2)c([N+](=O)[O-])cc1C`, the inhibition was 6% (inactive).

Consider `O=C(N/N=C/c1ccc(/C=N/NC(=O)c2ccc([N+](=O)[O-])cc2)cc1)c1ccc([N+](=O)[O-])cc1`, for which the inhibition was 0% (inactive).

`COC(=O)c1ccccc1NC(=O)c1cc(=O)[nH]c2ccccc12`: the inhibition is 1% (inactive).

For `Cc1ccc2[nH]c(=O)c(C(=O)/C=C\c3ccccc3)c(-c3ccccc3)c2c1`, the inhibition was 45% (inactive).

Take `COc1ccc(CC(=O)Nc2ccc(Cl)cc2C)cc1OC`: the inhibition is 0% (inactive).

In the case of `O=C(Cn1c(NCCO)nc2ccccc21)c1cccc2ccccc12`, the inhibition was 21% (inactive).

For the molecule `O=[N+]([O-])c1cccc(-n2nncc2C23CC4CC(CC(C4)C2)C3)c1`, the inhibition was 19% (inactive).

Consider `O=C(COc1ccc(Cl)cc1Cl)Nc1ccc(-c2ccccc2)cc1`, for which the inhibition is 7% (inactive).

In the case of `O=C(c1cc(-c2ccccc2)nc2ccccc12)N1CCc2ccccc2C1`, the inhibition was 9% (inactive).

Consider `Cc1ccc(C(=O)Nc2cc(Cl)ccc2C)c(Cl)c1`, for which the inhibition is 14% (inactive).

For the molecule `CC1=NN(c2ccc(S(N)(=O)=O)cc2)C(=O)/C1=C\c1ccc(-c2ccc(Cl)c(C(=O)O)c2)o1`, the inhibition is 6% (inactive).

Regarding `O=C(COc1ccccc1)Nc1cc(C(F)(F)F)cc(C(F)(F)F)c1`, the inhibition is 0% (inactive).

For `CC1=C(C(=O)OCCOc2ccccc2)C(c2ccc(O)cc2)C2=C(CC(c3ccccc3)CC2=O)N1` (configuration not stated), the inhibition was 9% (inactive).

On to `O=C(Cc1ccc(Cl)cc1)Nc1ccc2oc(-c3ccccc3Cl)nc2c1`, for which the inhibition is 54% (active).

`COc1ccc(NC(=O)CN(c2c(C)n(C)n(-c3ccccc3)c2=O)S(=O)(=O)c2ccccc2)cc1`: the inhibition was 4% (inactive).

As for `Cc1ccccc1OCCOc1ccccc1/C=c1\sc2nc3ccccc3n2c1=O`, the inhibition was 9% (inactive).

Regarding `O=C(CSc1ccccc1)N/N=C/c1ccccc1O`, the inhibition was 7% (inactive).

With `COc1ccccc1/C=C/C(=O)c1c(-c2ccccc2)c2cc(Br)ccc2[nH]c1=O`, the inhibition was 57% (active).

In the case of `CC(=O)Nc1cccc(NC(=O)c2cc(Cl)ccc2Cl)c1`, the inhibition was 56% (active).

Consider `COc1cc(NC(=S)NC(=O)c2ccc(Cl)cc2)ccc1NC(=O)c1cc2ccccc2o1`, for which the inhibition was 54% (active).

As for `CC(C)OC(=O)c1c(NC(=O)c2ccc([N+](=O)[O-])cc2Cl)sc2c1CCCCC2`, the inhibition is 31% (inactive).

Consider `CCc1ccc2[nH]c3nc(NN)nnc3c2c1`, for which the inhibition was 5% (inactive).

With `Cc1nn(CC(=O)Nc2sc3c(c2C#N)CCCC3)c(C)c1[N+](=O)[O-]`, the inhibition was 8% (inactive).

Turning to `Cc1ccc(-c2nc3cc(NC(=O)c4sc5ccccc5c4Cl)ccc3o2)cc1`, the inhibition was 20% (inactive).

Regarding `O=C(N/N=C/c1ccc(OC(=O)c2ccc(Br)cc2)cc1)c1cccc([N+](=O)[O-])c1`, the inhibition is 50% (active).

With `COc1ccccc1NC(=O)Cc1ccc(F)cc1F`, the inhibition is 0% (inactive).

With `O=[N+]([O-])c1ccc2c(c1)C(C#Cc1ccccc1)C1CCCCC1(N1CCOCC1)O2` (configuration not stated), the inhibition is 57% (active).

Take `COc1ccc(-c2cc(C(F)(F)F)n3nc(C(=O)NC(C)C)c(Cl)c3n2)cc1OC`: the inhibition is 7% (inactive).

With `Cc1ccccc1OCC(=O)Nc1ccc(O)c(-c2nc3ccccc3s2)c1`, the inhibition is 14% (inactive).

As for `Cc1ccc2c(c1)-c1c(ssc1=S)C(C)(C)N2C(=O)c1ccco1`, the inhibition is 48% (inactive).

With `N=C1S/C(=C\c2ccc(-c3ccccc3F)o2)C(=O)N1c1ccc2c(c1)OCO2`, the inhibition is 30% (inactive).

Take `O=C(Nc1ccc2oc(-c3c(F)c(F)c(F)c(F)c3F)nc2c1)c1ccc(F)cc1`: the inhibition is 13% (inactive).

In the case of `Cc1ccc2cc(C3=C/C(=C\c4c(Cl)cccc4Cl)C(=O)O3)ccc2c1`, the inhibition was 6% (inactive).

In the case of `CCOc1cc(C=C2C(=O)NC(=O)NC2=O)ccc1OCc1cccc2ccccc12`, the inhibition was 43% (inactive).

In the case of `CCOc1ccc(N(CC(N)=O)S(=O)(=O)c2ccc(SC)cc2)cc1`, the inhibition is 0% (inactive).

On to `Cc1ccc([N+](=O)[O-])cc1-c1ccc(/C=C(\C#N)c2nc3ccccc3[nH]2)o1`, for which the inhibition was 58% (active).

As for `COc1ccc(Cl)cc1NC(=O)C(=O)NCc1ccc(C)cc1`, the inhibition was 30% (inactive).

Take `CCOC(=O)c1c(NC(C)=O)sc2c1CCN(C(=O)OCC)C2`: the inhibition was 9% (inactive).

Turning to `CCOc1ccc(N2C(=O)/C(=C/c3ccc(N(CC)CC)o3)C(=O)NC2=S)cc1`, the inhibition is 21% (inactive).
